The subject of this assay is Leishmania donovani. The experiment in a line: Leishmania intramacrophage assay. On the set-up: scale not given: in the data most compounds retested in dose-response had high values. In kind it is functional, organism-based.

About 1,000 (1.4%) of roughly 69,000 compounds showed an effect of 50% or more. The sample as a whole holds a higher share of strong results than the screen did.

Turning to `CCC1=N[C@@]2(CC[C@@H]3CN(Cc4ccccc4C)C[C@@H]32)C(=O)N1C.O=C(O)C(F)(F)F`, the “Percent Effect” value (30.3 µM, […]) amounted to 57.66%.
The same measure, in the same setting: with `CCC1=N[C@@]2(CC[C@@H]3CN(Cc4ccc(C)cc4)C[C@@H]32)C(=O)N1C.O=C(O)C(F)(F)F` the figure was 15.86%.
On the same count and under the same terms, with `CCC1=N[C@@]2(CC[C@@H]3CN(Cc4ccccc4C)C[C@@H]32)C(=O)N1.O=C(O)C(F)(F)F` the figure was 9.963%.
With `CCc1ccc(C2COCCN2C(=O)Nc2ccc(C(N)=O)c(Cl)c2)o1` (stereo not drawn), the “Percent Effect” value (30.3 µM, […]) is recorded as -7.006%.
For the molecule `CC1=C(C(=O)N2CCCC(Cn3cc(CO)nn3)C2)OCCO1` (stereo not drawn), the “Percent Effect” value (30.3 µM, […]) was -4.102%.
On to `Cc1ccccc1-n1cnc(Cl)c1CO`, for which the “Percent Effect” value (30.3 µM, […]) turned out to be 0.1894%.
Regarding `NS(=O)(=O)c1cccnc1Nc1cccc(Cl)c1Cl`, the “Percent Effect” value (30.3 µM, […]) is listed as 7.348%.
On the same count and under the same terms, in the case of `NS(=O)(=O)c1cccnc1NCc1ccco1` it was 37.64%.
Same read-out and setting: in the case of `NS(=O)(=O)c1cccnc1Nc1c(Cl)cccc1Cl` it was 68.36%.
As for `CC1Cc2ccccc2N1C(=O)Cn1nc(-c2cccs2)ccc1=O` (stereo not drawn), the “Percent Effect” value (30.3 µM, […]) was 31.43%.
In the case of `O=C1CC(c2ccc(C(=O)O)cc2)c2ncn(-c3ccccc3F)c2N1` (stereo not drawn), the “Percent Effect” value (30.3 µM, […]) amounted to 26.03%.
On to `CC(=O)Nc1nc(C(=O)NCc2ccc(N3CCCC3)nc2)cs1`, for which the “Percent Effect” value (30 µM) was found to be 7.198%.
`CC(=O)Nc1nc(C(=O)NCc2ccc(N3CCCCCC3)nc2)cs1`: under “30 µM, 30.03 µM”, the “Percent Effect” value was 27.71%.
Turning to `CC(=O)Nc1nc(C(=O)Nc2ccc(N3CCCCC3)nc2)cs1`, the “Percent Effect” value (30 µM, 30.03 µM) worked out at 56.06%.
`Cc1cn2c(n1)CCC(NC(=O)CCC(F)(F)F)C2` (stereo not drawn): under “30 µM, 30.03 µM”, the “Percent Effect” value was -20.9%.
With `COCCc1noc(CN2CCN(c3ccc(OC)cc3)C(=O)C2C)n1` (stereo not drawn), the “Percent Effect” value (30.3 µM, […]) is recorded as 6.497%.
For the molecule `COc1cc(CN2CCN(c3cccc(OC)c3)C(=O)C2)cc(OC)c1`, the “Percent Effect” value (30 µM, 30.03 µM) was -0.5901%.
For `CCc1ccc(CN2CCN(c3cccc(OC)c3)C(=O)C2)nc1`, the “Percent Effect” value (30.3 µM, […]) is recorded as 11.49%.
As to `COc1ccc(N2CCN(Cc3nc(CSC)no3)C(C)C2=O)cc1` (stereo not drawn), the “Percent Effect” value (30.3 µM, […]) is -39.19%.
`CCc1nnc(CN2CCN(c3cccc(OC)c3)C(=O)C2)o1`: the “Percent Effect” value (30.3 µM, […]) is given as 85%.
For `COc1ccc(N2CCN(Cc3nc(CSC)no3)CC2=O)cc1`, where the note is “30.3 µM, […]”, the “Percent Effect” value was found to be 62.54%.
Regarding `O=C(Nc1ccccc1F)C1=NN(c2ccccc2)C(=O)CN1`, the “Percent Effect” value (30 µM) is -15.12%.
On to `Cc1cc(NCCc2c(C)n[nH]c2C)nc(-c2cccnc2)n1`, for which the “Percent Effect” value (30.3 µM, […]) is listed as 4.777%.
For the molecule `Cn1ccnc1CN(Cc1ccccn1)Cc1ccccc1Cl.O=C(O)CC(O)(CC(=O)O)C(=O)O`, the “Percent Effect” value (30.3 µM, […]) amounted to 10.71%.
On the same count and under the same terms, in the case of `O=C(Nc1ccc(Cl)cn1)c1cncc(C2CCNCC2)n1` it was -16.97%.
Take `COc1ccccc1C(=O)N1CCN(CCc2scnc2C)CC1`: the “Percent Effect” value (30.3 µM, […]) came out at 5.837%.
`CCS(=O)(=O)NCC(=O)Nc1cc(CC(C)(C)C)n[nH]1`: where the note is “30.3 µM, […]”, the “Percent Effect” value is -13.95%.
On the same count and under the same terms, with `Cc1cnn(C2CN(CCOc3cccc(C#N)c3)C2)c1` the figure was 0.4339%.
Turning to `COc1ccc(C2CCCN2c2cnccn2)c(OC)c1` (stereo not drawn), the “Percent Effect” value (30.3 µM, […]) worked out at 20.05%.
On the same count and under the same terms, with `COc1ccc(C2CCCN2c2ccnc(C)c2Cl)c(OC)c1` (stereo not drawn) the figure was 54.95%; with `COc1ccc(C2CCCN2c2nnc(C)s2)c(OC)c1` (stereo not drawn), 1.461%; with `CCOc1ccc(CNCCCn2ccnc2)cc1Cl.Cl.Cl`, 68.16%.
On to `CCOc1ccc(CNCCCn2ccnc2)cc1Br`, for which the “Percent Effect” value (30 µM, 30.03 µM) was determined as 80.37%.
Turning to `COCCCn1ccc(NC(=O)NCCCn2ccnc2)n1`, the “Percent Effect” value (30.3 µM, […]) is recorded as 2.018%.
Still for that read-out and setting: with `CCOc1ccc(CNCCCn2ccnc2)cc1OC` the figure was 3.86%.
Regarding `COc1ccc(C(=O)NCCCn2ccnc2)c(OC)n1`, the “Percent Effect” value (30 µM, 30.03 µM) was found to be 10.91%.
As to `CCOc1ccc(NC(=O)N2CCC(n3cncn3)CC2)cc1Cl`, for the setting “30.3 µM, […]”, the “Percent Effect” value was -3.205%.
The same measure, in the same setting: in the case of `COc1cc(CNCCn2ccnc2)cc2c1OCO2.Cl` it was 27.41%; in that of `CCOc1cc(CNCCCn2ccnc2)cc(Cl)c1OC`, 37.96%; in that of `CCOc1cc(CNCCCn2ccnc2)cc(Cl)c1OCC`, 81.44%.
On to `CN(C)C(=O)COCc1nn(C)c2c1CCN(Cc1ccco1)C2.O=C(O)C(F)(F)F`, for which, under “30.3 µM, […]”, the “Percent Effect” value came to 23.44%.
On to `O=C(NCC(F)F)c1ccc(S(=O)(=O)N2CCCC(O)C2)cc1` (stereo not drawn), for which, under “30.3 µM, […]”, the “Percent Effect” value was 15.51%.
The same measure, in the same setting: in the case of `CN(C)Cc1ccc(C(=O)N2CCCC(n3cccn3)C2)cc1` (stereo not drawn) it was -1.565%.
As to `Cc1nn(C)c(N(C)C)c1CNC1CCc2c(Cl)cccc21.Cl` (stereo not drawn), where the note is “30 µM”, the “Percent Effect” value is 34.54%.
Take `O=C([C@@H](O)Cc1ccccc1)N1CCCn2cncc2C1`: the “Percent Effect” value (30.3 µM, […]) came to 13.9%.
Still for that read-out and setting: with `Cn1ccc(C(=O)Nc2nc(-c3ccc4c(c3)CCO4)cs2)cc1=O` the figure was 32.33%; with `O=C(O)C(F)(F)F.O=C(c1ccc(F)cc1)N1C[C@@H]2COC[C@]2(COc2cccnc2)C1`, 16.14%.
Same read-out and setting: in the case of `O=C(COc1ccccc1)N1C[C@@H]2COC[C@]2(COc2cccnc2)C1.O=C(O)C(F)(F)F` it was 29.31%.

These data come from ChEMBL document CHEMBL3988442, “University of Dundee, Small-Polar-MMV Screening Library” (2021).
